Rows were chosen to be rich in hits. Some 3.2% of all compounds tested hit in one or more screens of this group.
VACV mCherry inh: vaccinia inhibition (mCherry reporter). AID 720579. hit rate 0.63% among 310,000. Potency, µM (top dose mostly 36.5 µM), inactives show at the top dose activity change, negative = inhibition, hits mostly inhibitors. Vaccinia virus mCherry reporter infection, fluorescence; calls by dose curve; tested in A549 cells; further: nearly all actives have a fitted effect of over 35% in size
FMDV antiviral: blocks foot and mouth disease virus; FMDV antiviral cell-based qHTS; Potency, µM (titrated, usually from 57.9 µM), without a hit: at the top dose activity change, negative = inhibition, hits mostly inhibitors; hit rate 1.2% among 410,000; AID 1159524; calls by dose curve; tested in HEK293T cells; further: read-out not given here; nearly all actives have a fitted effect of over 45% in size
Vaccinia Venus: inhibitors of vaccinia virus (Venus reporter); Vaccinia virus Venus reporter expression, fluorescence; Potency, µM (titrated, usually from 36.5 µM), without a hit: at the highest dose activity change, negative = inhibition, hits mostly inhibitors; hit rate 0.46% among 330,000; AID 720580; calls by dose curve; tested in A549 cells; further: nearly all actives have a fitted effect of over 30% in size
MARV entry inh: inhibitors of Marburg virus binding or cell entry; Marburg virus pseudotyped entry inhibition, cell reporter; Potency, µM (highest dose often 37.8 µM), inactives show at the top dose activity change, negative = inhibition, most hits filed as inhibitors; hit rate 1.8% among 300,000; calls by dose curve; tested in HEK293 cells
LASV entry inh: inhibitors of Lassa virus binding or cell entry; Lassa virus pseudotype entry inhibition, cell reporter; Potency, µM (titrated, usually from 37.9 µM), for the others: top-dose activity change, negative = inhibition, most hits filed as inhibitors; hit rate 1.2% among 300,000; AID 540256; calls by dose curve; tested in HEK293 cells; further: nearly all actives have a fitted effect of over 50% in size
The depositor's hits bear a star; [ ] = remark or other dose. On the % scale 0 is the no-effect control and ±100 the full control effect; potency means the concentration at half of the fitted maximal effect.

COc1cc(C2CC(=O)c3c([nH]c(C(=O)OCCOC(C)C)c3C)C2)cc(OC)c1OC (configuration not stated) was read as VACV mCherry inh -28%, FMDV antiviral 11µM*, Vaccinia Venus -25%, MARV entry inh inconclusive and LASV entry inh inconclusive.
For C=CCc1cc(Cl)ccc1OCCCNC(C)C the results were VACV mCherry inh inactive, FMDV antiviral -9%, Vaccinia Venus -6%, MARV entry inh inconclusive and LASV entry inh inconclusive.
Screening COc1cc(/C=C2\COC/C(=C\c3ccc(O)c(OC)c3)C2=O)ccc1O returned VACV mCherry inh inconclusive, FMDV antiviral 18µM*, Vaccinia Venus inconclusive, MARV entry inh inconclusive and LASV entry inh inconclusive.
`CCOc1ccc(N(CC(=O)NC2CCCCC2)C(=O)CCCC(=O)Nc2ccccn2)cc1` gave VACV mCherry inh inactive, FMDV antiviral 43%, Vaccinia Venus -26%, MARV entry inh -1%[46.1 µM] and LASV entry inh 10µM*.
COc1cccc2c1[C@@H]1CN(CCCCn3c(=O)[nH]c4c(sc5ncc(-c6ccccc6)nc54)c3=O)C[C@@H]1CO2 was read as VACV mCherry inh inconclusive, FMDV antiviral -21%, Vaccinia Venus inconclusive, MARV entry inh 7.9µM* and LASV entry inh inconclusive.
`CCCN(CCC)[C@H]1CCc2c(F)ccc(O)c2C1` gave MARV entry inh 11µM* and LASV entry inh 17%.
CC(C)c1nc2oc3c(=O)[nH]cnc3c2c2c1COC(C)(C)C2 was read as VACV mCherry inh -20%, FMDV antiviral -11% and Vaccinia Venus -11%.
For CCOc1ccc(-c2cc(C(=O)Nc3ccc(NC(C)=O)cc3)no2)cc1 the results were VACV mCherry inh -19%, FMDV antiviral 3%, Vaccinia Venus -8%, MARV entry inh 8%[46.1 µM] and LASV entry inh 9%[46.1 µM].
`CN(Cc1ccccc1)C(=O)Nc1ccc2c(c1)N(C)C(=O)c1ccccc1S2` gave VACV mCherry inh -17%, FMDV antiviral 0%, Vaccinia Venus -7%, MARV entry inh 10µM* and LASV entry inh inconclusive.
Screening CCN1CCN(C(=O)c2sc3ncnc(NCC4CCCO4)c3c2C)CC1 (configuration not stated) returned VACV mCherry inh -10%, FMDV antiviral -9% and Vaccinia Venus -4%.
Screening Cc1cc(-c2ccc(C(C)C)c(S(=O)(=O)N3CCOc4ccccc43)c2)on1 returned VACV mCherry inh -15%, FMDV antiviral inconclusive, Vaccinia Venus -4%, MARV entry inh 3.2µM* and LASV entry inh inconclusive.
For C=CCn1cc(C(=O)NCCCOCC)c(=O)c2cc(S(=O)(=O)N(CC)CC)ccc21 the results were FMDV antiviral 7%, MARV entry inh -4% and LASV entry inh 6.5µM*.
`CC1CCc2c(c3ccccc3n2C(=O)CCl)C1` (configuration not stated) gave VACV mCherry inh -28%, FMDV antiviral 20µM*, Vaccinia Venus -26%, MARV entry inh -24%[46.1 µM] and LASV entry inh -8%[46.1 µM].
`CCn1c(SCC(=O)c2[nH]c(C)c(C(C)=O)c2C)nnc1-c1ccncc1` gave VACV mCherry inh -9%, Vaccinia Venus -6%, MARV entry inh 2% and LASV entry inh -1%.
Cc1cc2nc(N3CCCN(Cc4cccn4-c4ncccn4)CC3)nc(C)c2cc1C was read as VACV mCherry inh -18%, FMDV antiviral -15% and Vaccinia Venus 12%.
`CCc1ccc(-c2cn3nc(C)c(C)nc3n2)cc1` gave FMDV antiviral -46%, MARV entry inh 2.1µM* and LASV entry inh inconclusive.
For Cc1ccc(C(C)C)c(OCc2ccc(C(=O)N/N=C/c3cccc(O)c3O)cc2)c1 the results were VACV mCherry inh 10µM*, FMDV antiviral inconclusive, Vaccinia Venus inconclusive, MARV entry inh 7.3µM* and LASV entry inh 12µM*.
`COc1cc(C2Nc3ccccc3C(=O)N2c2ccc3c(c2)OCCO3)ccc1OCC(C)C` (configuration not stated) gave VACV mCherry inh -6%[1.46 µM], FMDV antiviral -11%, Vaccinia Venus -25%, MARV entry inh inconclusive and LASV entry inh inconclusive.

Source: PubChem BioAssay
